An excerpt weighted towards active compounds, which were near 0.93% of everything screened.
IL1B NFkB inh – inhibitors of IL-1B driven NFkB p65 nuclear import, primary screen, imaging, HUVEC, IL-1B stimulus, high-content imaging | 94,000 tested, 0.43% active | inhibition, % at 2 µM | AID 796, 2007 | HUVEC IL-1B NFkB p65 nuclear translocation imaging;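 active means inhibition above about 30% together with a positive call from visual inspection of the well image, limit read from the data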;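 further: nuclear over cytoplasmic p65 intensity ratio measured by imaging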
NFkB transloc pot – enhancers of NFkB p65 translocation in HUVEC – imaging, IL-1B stimulus, high-content imaging, primary screen. activation, % at 2 µM. 94,000 tested, 0.3% active. HUVEC IL-1B NFkB p65 nuclear translocation imaging;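 active means activation above 40%, about the mean plus 3 SD, also judged a hit on visual image review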;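 further: percent activation is computed from the nuclear over cytoplasmic p65 intensity ratio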
HUVEC tox IL1B – cytotoxicity in IL-1B stimulated HUVEC, primary screen, cytotoxicity control for IL-1B NFkB translocation project, imaging, Hoechst nuclear count, IL-1B stimulus; HUVEC cell count loss; cell count reduction, % at 2 µM; 94,000 tested, 0.41% active;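 active means cell count reduction more than 3 SD above the screen-wide mean, cut at about 70% in these data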
HUVEC tox TNFa – cytotoxicity in TNFa-stimulated HUVEC, primary screen, cytotoxicity control for VCAM1 expression modulator project, imaging, Hoechst nuclei count; HUVEC TNFalpha-stimulated, Hoechst cell count; cell count reduction, % at 2 µM; 93,000 tested, 0.17% active;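 active means cell count reduction exceeding the screen mean by over 5 SD, scaled to untreated wells per plate, cut at about 78% in these data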;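 further: cells counted after 24 h of TNF alpha exposure following the 1 h pretreatment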
Phagocytosis inh – inhibitors of macrophage phagocytosis, primary screen, imaging, J774A.1 cells, IgG beads; J774A.1 macrophage IgG-bead phagocytosis; inhibition, % at 5 µM; 110,000 tested, 0.07% active; AID 1029, 2008;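 active means inhibition above the mean of the plate negative controls plus 5 SD, cut at about 13% in these data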;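 further: phagocytic index as fraction of beads internalized from green versus red external bead signal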
A number is an active result; 0 = inactive; - = not tested or not shown; [ ] = dose if it differs, or a comment.

SMILES	IL1B NFkB inh	NFkB transloc pot	HUVEC tox IL1B	HUVEC tox TNFa	Phagocytosis inh
CS(=O)(=O)N(Cc1ccccc1)c1ccc(C(=O)NCc2ccccc2)cc1	0	0	0	0	0
CC1Cc2ccccc2N1C(=O)CN1CCC(n2nnc3cc(C(F)(F)F)ccc32)CC1 (stereo not given)	0	0	0	0	0
COc1ccc([N+](=O)[O-])cc1C(=O)Nc1ccc(OCC(=O)N2CCOCC2)cc1	-	-	-	-	0
COc1cc2c(cc1OC)C(c1cc3cc(OC)c(OC)cc3[nH]c1=O)N(C(=O)C1CC1)CC2 (stereo not given)	0	45	0	0	0
CC(=O)Nc1nnc(-c2ccc3c(c2)CCCC3)o1	0	0	0	0	0
CC1CCCN(S(=O)(=O)c2ccc(S(=O)(=O)N3CCC4(CC3)OCCO4)cc2)C1 (stereo not given)	-	-	-	-	0
O=C(CC(=O)c1cc(Cl)ccc1O)c1ccccc1	0	0	89	0	0
COc1ccc(S(=O)(=O)Nc2ccc3c(c2)COC3=O)cc1OC	0	0	0	0	0
CCN(Cc1cc2ccc(C)cc2[nH]c1=O)C(=O)c1cccnc1	-	-	-	0	0
Clc1ccc(-c2noc(CCCOc3ccccc3)n2)cc1	84	0	0	0	-
CCOC(=O)C1=C(C)Nc2ccc(C)cc2S1	0	0	0	0	0
COc1ccc(OC)c(C2C3=C(CCCC3=O)Nc3nnnn32)c1 (stereo not given)	-	-	-	-	0
COc1cc(S(=O)(=O)NCc2ccccn2)c(OC)cc1Cl	0	0	0	0	-
Clc1ccc(-n2cnnn2)cc1	0	0	0	0	0
CC(C)CCCCCCNC(=S)Nc1ccc(S(=O)(=O)N2CCOCC2)cc1	-	-	-	-	0
O=C(/C=C/c1ccccc1F)c1cccc([N+](=O)[O-])c1	-	-	-	-	0
CCOc1ccc(C(=O)N(CN2CCCC2=O)c2ccc(C)cc2)cc1	0	0	0	0	-
CCc1cc2cc(C)ccc2nc1SCC(=O)N1CCN(C(=O)c2ccco2)CC1	0	0	0	0	0
O=C(OCC1CC(c2ccccc2)=NO1)c1ccc(Cl)cc1 (stereo not given)	0	50	0	0	0
Cn1c2ccc(F)cc2c2ncn(Cc3ccco3)c(=O)c21	32	0	0	0	0
CCCc1c(O)nc(SCCN(CC)CC)[nH]c1=O	32	0	89	0	0
COc1ccc(OC)c(C2C3=C(CCCC3=O)Nc3c2c(=O)n(C)c(=O)n3C)c1 (stereo not given)	0	0	86	0	0
CCc1ncc(C(O)c2cccc(OC)c2OC)n1C (stereo not given)	99	0	90	0	0
S=c1[nH]nc(-c2cc(-c3ccco3)[nH]n2)n1-c1ccccc1	35	0	0	0	-
CC1(C)CC(=O)C2=C(C1)OC(N)=C([N+](=O)[O-])C2c1cccs1 (stereo not given)	-	-	-	-	0
SMILES	IL1B NFkB inh	NFkB transloc pot	HUVEC tox IL1B	HUVEC tox TNFa	Phagocytosis inh
CCOC(=O)c1ccc2[nH]c3c(c2c1)CCCCC3=O	0	41	0	0	-
CCN(CC)S(=O)(=O)c1cc(C(=O)Nc2nncs2)c(Cl)cc1Cl	0	0	0	-	26
CCn1c(CNc2nc3ccccc3n2C(C)C)nc2ccccc21	62	0	0	0	0
Cc1cc(C)c2c(=O)[nH]c(SCC(=O)NCCc3ccccc3)nc2n1	0	0	0	0	-
CCN(CCC(=O)Nc1ccc(Br)c(C)c1)Cc1ccccc1	50	0	0	0	0
CCOC(=O)N1CCC(Nc2c(NCCCN(C)Cc3ccccc3)c(=O)c2=O)CC1	0	42	0	0	0
O=C(NCc1ccc(Cl)cc1)c1ccc2nc[nH]c2c1	-	-	-	-	0
O=C(Cn1nc(-c2ccccc2)ccc1=O)NCC1COCCO1 (stereo not given)	98	0	89	0	-
CCOc1ccccc1N(CC(=O)OC)S(C)(=O)=O	98	0	71	0	0
CCOC(=O)c1[nH]c2cc(OC)c(OC)cc2c1NC(=O)C(C)N1CCN(Cc2ccccc2)CC1 (stereo not given)	32	0	0	0	0
Cc1cc(C)c2c(=O)[nH]c(SCC(=O)NCc3ccccc3)nc2n1	46	0	0	0	0
CSCc1cc(N2CCOCC2)nc(SCc2ccc(Cl)c(Cl)c2)n1	0	0	0	0	0
CCN(CC)C(=O)COc1cc(C)cc2oc(=O)cc(-c3ccccc3)c12	33	0	0	0	-
O=C(Nn1c(C2CCCCC2)nc2ccccc2c1=O)c1ccc([N+](=O)[O-])cc1	-	-	-	-	0
O=C(N/N=C/C(Br)=C/c1ccccc1)c1n[nH]c2c1CCC2	40	0	0	0	0
Cc1ccc(NC(=S)N(CCN(C)C)Cc2cc3cc(C)cc(C)c3[nH]c2=O)cc1	-	-	-	-	0
Cc1ccc(Cl)cc1NC(=O)COC(=O)c1ccc(N2CCCC2)c([N+](=O)[O-])c1	-	-	-	-	0
COc1ccc(N(Cc2cc3cc(OC)ccc3[nH]c2=O)C(=O)c2cccnc2)cc1	0	0	0	0	0
CS(=O)(=O)Nc1ccc2c(c1)C(=O)OC2	0	57	0	0	0
O=C(Oc1cccc(N2C(=O)CCC2=O)c1)c1ccccc1	0	0	89	0	-
O=C(N/N=C/c1cccs1)c1n[nH]c2c1CCC2	-	-	-	-	0
O=C(NC1CC1)C1CC(=O)N(C2CCCCC2)C1 (stereo not given)	0	121	0	0	-
COc1ccc2[nH]c(=O)c(CN(C(=O)c3cccnc3)c3ccccc3)cc2c1	0	67	0	0	0
CCSC1=C(C#N)C(c2ccc3c(c2)OCO3)C2=C(CCCC2=O)N1 (stereo not given)	0	66	0	0	0
COc1ccc(C2CC(c3cccs3)=Nc3ccccc3S2)cc1 (stereo not given)	0	43	0	0	-
SMILES	IL1B NFkB inh	NFkB transloc pot	HUVEC tox IL1B	HUVEC tox TNFa	Phagocytosis inh
Cc1onc(-c2ccccc2Cl)c1C(=O)Nc1cc(=O)n(C)c(=O)n1C	0	0	89	0	-
Cc1cccc2cc(C#N)c(SCCN3CCCCC3)nc12	97	0	84	0	-
CCOc1cc(C)c(C(C)C)cc1S(=O)(=O)NCc1ccccn1	100	0	85	0	0
C=CCNC(=O)c1nn2cccnc2c1Cl	0	0	0	92	0
Cc1nnc2n(C3CCCCC3)c(=O)c3c4c(sc3n12)COC(C)(C)C4	0	0	0	94	0
CC(=O)c1sc(NC(=O)c2ccc(F)c(F)c2)nc1C	32	0	0	0	0
CCC/C(O)=C1\C(=O)CC(c2ccccc2)CC1=NC(C)C(=O)O (stereo not given)	-	-	-	-	0
CCOC(=O)CCc1c(C)c2ccc(OCc3cc([N+](=O)[O-])ccc3OC)cc2oc1=O	0	0	0	0	0
O=C1CC(c2ccc(F)cc2)Cc2nc(NCC3CCCO3)ncc21 (stereo not given)	48	0	0	0	0
COCc1nc2ccccc2n1CCCOc1ccccc1	0	0	0	0	0
O=C(Oc1ccc(F)cc1C(=O)/C=C/c1cccs1)c1cccc([N+](=O)[O-])c1	31	0	0	0	-
O=C(Nc1nnc(SCC(=O)N2CCOCC2)s1)c1ccccc1Cl	-	-	-	-	37[artifact]
CN(CCC#N)C(=O)c1ccc(CNS(=O)(=O)c2ccc(F)cc2)cc1	100	0	86	0	0

Source: PubChem BioAssay (several laboratories)
